A short description of assay [1]: qHTS assay to identify aromatase inhibitors - cell viability counter screen (AID 743084).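 Note: cells stimulated with testosterone during compound exposure; nearly all actives have a fitted effect of over 55% in size.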 On the technique in general: qHTS replaces the single test concentration by a dilution series.
The target in assay [2] is Aryl hydrocarbon receptor (Homo sapiens) (UniProt P35869). Description: qHTS assay to identify small molecule that activate the aryl hydrocarbon receptor (AhR) signaling pathway (AID 743085).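 For activation: HG2L7.5c1 human HepG2 liver cells with stably integrated DRE-driven firefly reporter; series mostly up to about 70 µM.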 Note: nearly all actives have a fitted effect of over 15% in size. Note: potency is the fitted concentration of half-maximal effect. An outline of the steps: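 HepG2 cells stably carrying a 20-DRE firefly luciferase reporter (HG2L7.5c1) treated with compound for 24 hr at 37C. Luciferase read by ONE-Glo luminescence, with CellTiter-Fluor viability read first.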
Sequence of Aryl hydrocarbon receptor (Homo sapiens) (P35869 whole entry, looked up): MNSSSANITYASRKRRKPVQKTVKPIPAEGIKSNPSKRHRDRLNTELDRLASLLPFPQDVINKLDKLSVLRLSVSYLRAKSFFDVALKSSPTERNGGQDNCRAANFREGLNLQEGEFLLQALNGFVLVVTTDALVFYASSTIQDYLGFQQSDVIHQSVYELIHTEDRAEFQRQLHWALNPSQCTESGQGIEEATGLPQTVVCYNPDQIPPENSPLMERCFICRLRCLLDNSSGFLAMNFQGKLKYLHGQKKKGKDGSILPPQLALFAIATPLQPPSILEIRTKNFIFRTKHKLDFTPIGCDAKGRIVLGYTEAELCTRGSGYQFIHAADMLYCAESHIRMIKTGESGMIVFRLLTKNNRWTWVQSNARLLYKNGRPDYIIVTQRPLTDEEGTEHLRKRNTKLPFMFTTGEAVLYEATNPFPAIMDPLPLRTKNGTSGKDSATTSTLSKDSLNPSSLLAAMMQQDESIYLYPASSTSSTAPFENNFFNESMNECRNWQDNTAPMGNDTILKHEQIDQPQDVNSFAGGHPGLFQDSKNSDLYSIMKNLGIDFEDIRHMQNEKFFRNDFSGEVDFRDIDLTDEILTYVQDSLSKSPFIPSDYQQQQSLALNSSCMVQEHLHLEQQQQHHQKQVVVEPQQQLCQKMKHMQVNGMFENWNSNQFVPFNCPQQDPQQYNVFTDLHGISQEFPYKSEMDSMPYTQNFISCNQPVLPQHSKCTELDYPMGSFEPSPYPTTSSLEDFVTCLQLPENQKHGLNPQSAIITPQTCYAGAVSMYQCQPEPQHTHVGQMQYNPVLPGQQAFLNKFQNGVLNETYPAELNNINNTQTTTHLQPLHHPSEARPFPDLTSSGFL

Assay [3] is described as follows: qHTS assay to identify small molecule that activate the aryl hydrocarbon receptor (AhR) signaling pathway - cell viability counter screen (AID 743086). Note: series mostly up to about 70 µM; nearly all actives have a fitted effect of over 45% in size. An outline of the steps: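 HepG2-AhR-luc (HG2L7.5c1) cells, 4000/well, treated 24 h at 37 C with compound; viability measured as CellTiter-Fluor fluorescence after 30 min in the same wells as the luciferase read.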

The target of assay [4] is Peroxisome proliferator-activated receptor gamma (Homo sapiens) (UniProt P37231). In words: qHTS assay to identify small molecule agonists of the peroxisome proliferator-activated receptor gamma (PPARg) signaling pathway (AID 743094; active = well fitted activation curve with a large enough effect in the signal ratio in the repeat runs, not every such curve was filed as active; the % refers to the signal ratio). Put shortly: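 Agonism was assessed in a beta-lactamase reporter system, HEK293H cells with a stably integrated UAS-bla construct under PPARg control; the 17 h treatment at 37C preceded a 1 h room-temperature FRET substrate read.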
Sequence of Peroxisome proliferator-activated receptor gamma (Homo sapiens) (P37231 whole entry, looked up): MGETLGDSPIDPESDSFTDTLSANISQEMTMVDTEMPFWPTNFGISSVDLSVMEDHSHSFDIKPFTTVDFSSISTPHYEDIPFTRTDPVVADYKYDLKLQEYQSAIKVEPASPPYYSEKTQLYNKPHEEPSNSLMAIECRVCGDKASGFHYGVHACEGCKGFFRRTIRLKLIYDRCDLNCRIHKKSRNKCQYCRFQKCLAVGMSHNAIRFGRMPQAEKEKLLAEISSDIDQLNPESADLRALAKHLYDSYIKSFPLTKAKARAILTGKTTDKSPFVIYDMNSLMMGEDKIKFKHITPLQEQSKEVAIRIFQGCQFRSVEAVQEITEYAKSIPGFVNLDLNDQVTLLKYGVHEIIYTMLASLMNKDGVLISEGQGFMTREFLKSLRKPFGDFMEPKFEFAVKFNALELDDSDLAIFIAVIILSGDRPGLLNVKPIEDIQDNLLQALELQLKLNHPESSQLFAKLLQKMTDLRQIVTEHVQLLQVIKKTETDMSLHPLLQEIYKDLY

Assay [5] has the same target. Description: qHTS assay to identify small molecule antagonists of the peroxisome proliferator-activated receptor gamma (PPARg) signaling pathway (AID 743191; calls by dose curve; note: series mostly up to about 63 µM; nearly all actives have a fitted effect of over 30% in size). An outline of the steps:
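GeneBLAzer PPARg UAS-bla HEK293H cells, 5 h post-plating, exposed to compounds 17 h at 37C. LiveBLAzer B/G FRET substrate added for 1 h at room temperature; beta-lactamase reporter read by fluorescence intensity.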

A short description of assay [6]: qHTS assay to identify small molecule antagonists of the peroxisome proliferator-activated receptor gamma (PPARg) signaling pathway - cell viability counter screen (AID 743194). Note: nearly all actives have a fitted effect of over 55% in size. An outline of the steps:
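Cytotoxicity counter screen in PPARg-bla HEK293H cells, same wells as reporter assay. Compounds plus 50 nM rosiglitazone (final) for 17 h at 37 C, then viability read by CellTiter-Glo luminescence.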

Assay [7] in a line: qHTS assay for small molecule agonists of the antioxidant response element (ARE) signaling pathway (AID 743202; active = well fitted activation curve with a large enough effect in the signal ratio in the repeat runs, not every such curve was filed as active; the % refers to the signal ratio). Put shortly: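 HepG2 ARE-bla cells; 16 h treatment at 37 C; FRET-based beta-lactamase fluorescence read after 2 h substrate incubation at room temperature.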
Assay [8] can be described thus: qHTS assay for small molecule agonists of the antioxidant response element (ARE) signaling pathway - cell viability counter screen (AID 743203; calls by dose curve; note: nearly all actives have a fitted effect of over 55% in size). An outline of the steps: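 ATP content via CellTiter-Glo luminescence served as the viability measure. Cells: ARE-bla HepG2, 2,000 per well. Exposure: 16 hrs, 37C/5% CO2.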
Assay [9] can be described thus: qHTS assay for small molecule activators of the heat shock response signaling pathway - cell viability counter screen (AID 743209). Note: nearly all actives have a fitted effect of over 50% in size. An outline of the steps: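 Compounds dissolved in DMSO were added to overnight-plated HSE-bla HeLa cells and left 5 h at 37 C. Cell viability was quantified by luminescence using CellTiter-Glo.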
Assay [10] is described as follows: qHTS assay for small molecule activators of the heat shock response signaling pathway (AID 743210; active = well fitted activation curve with a large enough effect in the signal ratio in the repeat runs, with a control signal flat, not every such curve was filed as active; the % refers to the signal ratio;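 note: HeLa cells with beta-lactamase reporter driven by heat shock elements; series mostly up to about 63 µM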). An outline of the steps:
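Following overnight attachment, HSE-bla HeLa cells received test compounds for 5 h at 37 C; beta-lactamase activity was then detected via FRET substrate fluorescence.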

The target of assay [11] is Peroxisome proliferator-activated receptor delta (Homo sapiens) (UniProt Q03181). Description: qHTS assay to identify small molecule agonists of the peroxisome proliferator-activated receptor delta (PPARd) signaling pathway (AID 743212; calls by dose curve). Put shortly:
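Tox21 library screened in GeneBLAzer PPARd UAS-bla HEK293H cells. After compound treatment at 37 C, a FRET-based beta-lactamase substrate was applied for 2 h and fluorescence recorded.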

For assay [12] the target is unchanged. Description: qHTS assay to identify small molecule antagonists of the peroxisome proliferator-activated receptor delta (PPARd) signaling pathway (AID 743215; active = well fitted inhibition curve with a large enough effect in the signal ratio in the repeat runs, not every such curve was filed as active; the % refers to the signal ratio;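 note: cells stimulated with agonist L165041 at 300 nM final during compound exposure; series mostly up to about 62 µM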). Put shortly: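 Here, a reporter line (HEK293H, beta-lactamase under a UAS) measures PPARd signaling. Compounds are tested against agonist L165041 at 300 nM final concentration over 17 h at 37 C, with fluorescence read after substrate.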

Assay [13] in a line: qHTS assay to identify small molecule agonists of the farnesoid-X-receptor (FXR) signaling pathway - cell viability counter screen (AID 743218). Note: nearly all actives have a fitted effect of over 45% in size. An outline of the steps: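 Quantitative HTS counter screen measuring ATP-based viability via CellTiter-Glo luminescence in HEK 293T cells carrying a UAS-driven beta-lactamase reporter, after 16 h compound exposure at 37 C.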
Assay [14] in a line: qHTS assay to identify small molecule antagonists of the farnesoid-X-receptor (FXR) signaling pathway - cell viability counter screen (AID 743221; active = well fitted cell-killing curve with a large enough effect in the repeat runs, not every such curve was filed as active; note: nearly all actives have a fitted effect of over 50% in size). An outline of the steps: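 GeneBLAzer FXR-UAS-bla HEK 293T cells, compound plus chenodeoxycholic acid (50 uM final), 16 h at 37 C. CellTiter-Glo added to the same wells after the beta-lactamase read; luminescence read after 30 min at room temperature as viability.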

Assay [15] has as its target Vitamin D3 receptor (Homo sapiens) (UniProt P11473). In words: qHTS assay to identify small molecule agonists of the vitamin D receptor (VDR) signaling pathway (AID 743222; calls by dose curve). An outline of the steps: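 Tox21 cell reporter format: VDR-bla line, 16 h compound exposure in 5% CO2 at 37C, then fluorescence intensity after 2 h with LiveBLAzer B/G FRET substrate.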
The target is the same in assay [16]. In words: qHTS assay to identify small molecule antagonists of the vitamin D receptor (VDR) signaling pathway (AID 743223; active = well fitted inhibition curve with a large enough effect in the signal ratio in the repeat runs, not every such curve was filed as active; the % refers to the signal ratio). An outline of the steps: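 VDR-bla cells were treated with compound plus 3 nM final 1alpha,25-dihydroxyvitamin D3 for 16 h at 37C. Beta-lactamase reporter read by B/G FRET substrate fluorescence after 2 h at room temperature. qHTS format.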

Assay [17] can be described thus: qHTS assay to identify small molecule agonists of the peroxisome proliferator-activated receptor delta (PPARd) signaling pathway - cell viability counter screen (AID 743211). Note: nearly all actives have a fitted effect of over 55% in size. Put shortly:
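PPARd-bla HEK293H cells (3000/well) were pre-incubated 5 h at 37 C, then exposed to compound for 17 h at 37 C. After 2 h with LiveBLAzer substrate, CellTiter-Glo was added to the same wells; luminescence read after 30 min at room temperature.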

Assay [18] is described as follows: qHTS assay to identify small molecule antagonists of the peroxisome proliferator-activated receptor delta (PPARd) signaling pathway - cell viability counter screen (AID 743213). Note: nearly all actives have a fitted effect of over 50% in size. An outline of the steps: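 In this counter screen, HEK293H cells carrying a UAS-beta-lactamase reporter are co-treated with test compounds and 300 nM L165041 (final) for 17 h at 37 C; cell viability is quantified by CellTiter-Glo luminescence.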

The target of assay [19] is Bile acid receptor (Homo sapiens) (UniProt Q96RI1). In words: qHTS assay to identify small molecule antagonists of the farnesoid-X-receptor (FXR) signaling pathway (AID 743217; active = well fitted inhibition curve with a large enough effect in the signal ratio in the repeat runs, not every such curve was filed as active; the % refers to the signal ratio). Put shortly: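 Test compounds are pin-transferred onto FXR-bla HEK 293T cells, then chenodeoxycholic acid is added at 50 uM final. After 16 h at 37 °C, LiveBLAzer B/G substrate is applied for 2 h at room temperature and fluorescence read.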
Sequence of Bile acid receptor (Homo sapiens) (Q96RI1 whole entry, looked up): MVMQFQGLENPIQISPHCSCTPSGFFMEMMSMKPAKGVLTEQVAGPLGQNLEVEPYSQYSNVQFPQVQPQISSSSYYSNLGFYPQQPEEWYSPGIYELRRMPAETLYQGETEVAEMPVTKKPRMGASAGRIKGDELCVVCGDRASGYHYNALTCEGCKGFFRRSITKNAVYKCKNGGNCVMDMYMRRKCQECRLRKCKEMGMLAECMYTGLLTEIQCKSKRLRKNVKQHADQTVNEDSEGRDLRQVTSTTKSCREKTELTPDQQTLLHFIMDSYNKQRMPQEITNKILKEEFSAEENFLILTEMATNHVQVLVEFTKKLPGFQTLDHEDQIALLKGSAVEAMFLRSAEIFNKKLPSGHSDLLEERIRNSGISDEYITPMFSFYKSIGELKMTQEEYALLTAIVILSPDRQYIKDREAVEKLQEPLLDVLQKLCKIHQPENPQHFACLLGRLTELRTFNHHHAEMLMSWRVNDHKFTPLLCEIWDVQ

Assay [20] has the same target. In words: qHTS assay to identify small molecule agonists of the farnesoid-X-receptor (FXR) signaling pathway (AID 743220; active = well fitted activation curve with a large enough effect in the signal ratio in the repeat runs, not every such curve was filed as active; the % refers to the signal ratio). An outline of the steps: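 FXR-UAS-bla HEK 293T cells carrying a UAS-driven beta-lactamase reporter were plated for 5 h at 37C/5% CO2, then exposed to DMSO-dissolved Tox21 10K compounds for 16 h at 37C. A LiveBLAzer B/G FRET substrate was loaded for 2 h at room temperature before fluorescence reading.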

Inconclusive results are not listed. The source made the active and inactive calls. Unless noted, calls come from the whole dose curve; as a rule, active = well fitted curve in the direction sought with a large enough effect in the repeat runs; inconclusive = weak or mixed curves; inactive = no such curve, though single readings can be large; an effect the other way counts as inactive or inconclusive.

Sequence of Peroxisome proliferator-activated receptor delta (Homo sapiens) (Q03181 whole entry, looked up): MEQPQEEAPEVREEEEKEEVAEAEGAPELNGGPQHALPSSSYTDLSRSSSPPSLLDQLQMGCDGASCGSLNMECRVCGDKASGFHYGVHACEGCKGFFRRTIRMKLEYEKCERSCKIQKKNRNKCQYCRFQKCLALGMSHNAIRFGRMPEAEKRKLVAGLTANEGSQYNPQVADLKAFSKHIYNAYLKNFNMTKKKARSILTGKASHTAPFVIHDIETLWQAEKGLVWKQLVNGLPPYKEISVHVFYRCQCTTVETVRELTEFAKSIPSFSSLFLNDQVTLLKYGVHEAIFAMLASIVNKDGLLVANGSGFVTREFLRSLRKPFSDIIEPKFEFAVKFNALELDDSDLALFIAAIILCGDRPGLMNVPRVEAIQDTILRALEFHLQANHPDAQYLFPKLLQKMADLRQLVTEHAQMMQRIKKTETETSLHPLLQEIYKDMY
Sequence of Vitamin D3 receptor (Homo sapiens) (P11473 whole entry, looked up): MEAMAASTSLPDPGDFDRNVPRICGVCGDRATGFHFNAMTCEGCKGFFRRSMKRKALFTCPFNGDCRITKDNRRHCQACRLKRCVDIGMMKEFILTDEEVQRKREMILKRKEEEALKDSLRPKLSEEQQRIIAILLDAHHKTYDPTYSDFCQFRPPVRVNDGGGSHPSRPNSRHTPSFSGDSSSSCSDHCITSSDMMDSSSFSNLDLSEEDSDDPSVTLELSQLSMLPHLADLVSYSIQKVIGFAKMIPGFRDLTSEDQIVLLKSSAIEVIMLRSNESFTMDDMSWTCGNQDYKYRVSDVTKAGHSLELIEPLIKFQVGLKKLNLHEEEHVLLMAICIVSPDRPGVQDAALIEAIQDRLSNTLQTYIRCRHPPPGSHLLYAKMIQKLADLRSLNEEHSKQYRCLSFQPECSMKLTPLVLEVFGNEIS

On to `C[C@H]1C[C@H]2[C@@H]3CCC4=CC(=O)C=C[C@]4(C)[C@@]3(Cl)[C@@H](O)C[C@]2(C)[C@@]1(O)C(=O)CO`, for which the Potency entry in [1], in [2], in [3], in assay [4], in assay [5] and in [6] was “inactive” in each case. In addition, the Potency entry in assay [7], in assay [8], in assay [9], in assay [10], in [11] and in assay [12] was “inactive” in each case. The Potency result in assay [13], in assay [14] and in assay [15] was “inactive” throughout. Moreover, the call in assay [16] was inactive.

As for `Cc1cc(C(=O)O)ccc1[N+](=O)[O-]`, the Potency entry in assay [1], in [2], in assay [3], in [4], in assay [5] and in [6] was “inactive” throughout. In addition, the Potency entry in [7], in assay [8], in assay [9], in assay [10], in assay [17] and in [11] was “inactive” in each case. Further, the Potency entry in [12] and in [15] was “inactive” throughout.

As for `COc1ccc(C(=O)N2CCN(CC(=O)N3CCOCC3)CC2)cc1`, the Potency result in [1], in assay [2], in assay [3], in assay [4], in [5] and in assay [6] was “inactive” in each case. For the same compound, the Potency result in assay [7], in assay [8], in [10], in assay [17], in assay [18] and in assay [13] was “inactive” throughout. In addition, the Potency entry in assay [14] and in assay [15] was “inactive” in each case. Further, the outcome in assay [16] was inactive.

Take `Nc1cccc([N+](=O)[O-])c1`: the Potency result in assay [1], in [2], in assay [3], in [4], in assay [5] and in assay [6] was “inactive” in each case. In addition, the Potency result in assay [7], in assay [8], in [10], in [17], in [11] and in [18] was “inactive” in each case. Besides, the Potency entry in [12], in assay [19], in assay [13], in [20] and in [14] was “inactive” throughout.

With `NCCCN1CCOCC1`, the Potency result in assay [1], in assay [2], in [3], in assay [4], in [5] and in [6] was “inactive” throughout. Besides, the Potency entry in assay [8], in [9], in assay [10], in [17], in assay [11] and in [18] was “inactive” in each case. Also, the Potency entry in assay [12], in assay [19], in assay [13], in assay [20], in assay [14] and in [15] was “inactive” throughout. The outcome in assay [16] was inactive.

Take `CC(=O)c1ccc2c(c1)N(CCCN1CCC(CCO)CC1)c1ccccc1S2`: the Potency entry in [1], in assay [2], in assay [3], in assay [4], in assay [5] and in [6] was “inactive” each time. In addition, the Potency entry in assay [7] and in [10] was “inactive” in each case.

`CCOCC(O)COc1ccc(NC(=O)CC[S+](C)C)cc1` (stereo not given): the Potency entry in assay [1], in assay [3], in [4], in assay [5], in assay [6] and in assay [7] was “inactive” in each case. In addition, the Potency entry in [8], in assay [9], in assay [11], in assay [12], in assay [19] and in [13] was “inactive” each time. Also, the Potency result in [14] and in [15] was “inactive” in each case. In addition, in assay [2], the Potency was 5.31 µM (active).

Take `O=C(OCCc1ccccc1)c1ccccc1`: the Potency result in assay [1], in [2], in assay [3], in assay [4], in assay [5] and in assay [6] was “inactive” each time. Besides, the Potency result in assay [7], in [8], in assay [10], in assay [17], in assay [11] and in assay [18] was “inactive” throughout. Moreover, the Potency result in assay [12], in assay [13], in assay [14] and in assay [15] was “inactive” each time.

For the origin of these results see PubChem BioAssay (Tox21).
